ELG1 repair inh: blocks ELG1-dependent DNA repair in HEK293T cells; 330,000 compounds, 2.3% hits; Potency, µM (doses to about 46.1 µM), without a hit: at the highest dose activity change, negative = inhibition, actives largely listed as inhibitors; HEK293T ELG1-luciferase reporter, luminescence, 16 h; DNA damage induced by 5-fluorouridine; AID 504467; note: potency is the fitted concentration of half-maximal effect; nearly all actives have a fitted effect of over 55% in size
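Quantitative HTS, concentration-response format. 2,000 cells/well co-treated with 5-fluorouridine and compound, 16 hr in 5% CO2 at 37 °C; ONE-Glo luminescence read after 30 min.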
IL-1B inflam inh: blocks inflammasome-driven IL-1 beta release; THP-1 LPS/ATP IL-1B secretion, AlphaLISA, 16 h; stronger effect = lower value; activity change, % at 57.5 µM; 360,000 compounds, 4.7% hits; AID 743279; in the data active = activity change below about -50%; inconclusive = mostly about -30% to -49%
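THP-1 cells pretreated 1 hr with compounds (up to 57.5 uM final), then stimulated with LPS (250 ng/mL final) plus ATP (1.25 mM final); secreted IL-1B measured by AlphaLISA after 16 hr, decreased signal indicating inhibition.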
TDP1 cell noCPT: qHTS for Inhibitors of human tyrosyl-DNA phosphodiesterase 1 (TDP1): qHTS in cells in absence of CPT; DT40 Tdp1-/- hTDP1 cells, no CPT, ATP luminescence, 48 h; Potency, µM (highest dose often 46.2 µM), for the others: at the highest dose activity change, negative = growth inhibition, hits mostly inhibitors; 420,000 compounds, 15% hits; note: potency is the fitted concentration of half-maximal effect; nearly all actives have a fitted effect of over 55% in size
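Stably hTDP1-transfected Tdp1-null chicken DT40 cells were treated with library compounds minus camptothecin and grown for at least 48 hr at 37 °C, after which cellular ATP was quantified by luminescence.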
HT1080 IDH1KD tx: HT-1080 IDH1 knockdown cell toxicity (counter line); HT-1080 IDH1 knockdown viability, ATP luminescence, 48 h; Potency, µM (series often up to 46.1 µM), for the others: at the highest dose activity, negative = toxicity, usual class: cytotoxic; 360,000 compounds, 2% hits; AID 686971;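 note: potency is the fitted concentration of half-maximal effect; 0% = DMSO wells and -100% = cell-free medium wells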
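Viability of IDH1-knockdown HT-1080 fibrosarcoma cells was assessed by CellTiter-Glo after 48 h at 37 °C with titrated compound; concentration-effect curves were classified by fit quality and response size.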
DT40 TDP1 CPT: growth inhibition of DT40 Tdp1-/-;hTDP1 cells with camptothecin (screen for TDP1 inhibitors); chicken DT40 Tdp1-/-;hTDP1 cells + 20 nM CPT, ATP luminescence, 48 h; Potency, µM (top dose mostly 46.2 µM), inactives show at the highest dose activity change, negative = growth inhibition, actives largely listed as inhibitors; 420,000 compounds, 12% hits; AID 686979; note: potency is the fitted concentration of half-maximal effect; nearly all actives have a fitted effect of over 55% in size
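Chicken DT40 Tdp1-/- cells complemented with human TDP1, 400 cells/well, exposed to compounds plus 20 nM camptothecin for at least 48 h at 37 C; viability read as ATP content by CellTiter-Glo luminescence.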
HT1080NT lethal: kills 2HG-producing HT-1080-NT fibrosarcoma cells; HT-1080-NT fibrosarcoma viability, CellTiter-Glo ATP luminescence, 48 h; Potency, µM (top dose mostly 46.1 µM), for the others: at the top dose activity, negative = less viability, usual class: cytotoxic; 360,000 compounds, 1.6% hits; AID 686970;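 note: NT is the 2HG producing partner of a matched IDH1 knockdown line; potency is the fitted concentration of half-maximal effect; 0% = DMSO-treated cells and -100% = media-only wells without cells; nearly all actives have a fitted effect of over 55% in size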
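Toxicity toward the 2HG-producing NT line was scored as %Activity, normalised to DMSO and no-cell wells, from CellTiter-Glo luminescence after 48 hours' treatment.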
* hit, by the source's call; ? = inconclusive; nt = no result shown. An excerpt weighted towards active compounds, which were near 19% of everything screened. Unless noted, calls come from the whole dose curve; as a rule, active = well fitted curve in the direction sought with a large enough effect; inconclusive = small, poorly fitted or top-dose-only effect, or another doubt; inactive = no such curve, though single readings can be large; an effect the other way counts as inactive or inconclusive. Unless noted, % is set by controls: 0 for no effect and ±100 for the full control effect.

SMILES | ELG1 repair inh | IL-1B inflam inh | TDP1 cell noCPT | HT1080 IDH1KD tx | DT40 TDP1 CPT | HT1080NT lethal
O=c1[nH]c(C2CCN(S(=O)(=O)c3ccccc3C(F)(F)F)CC2)nc2c1nnn2Cc1cccc(F)c1 | ? | ? | ? | 16µM* | ? | ?
CCCNC(=O)c1ccc2c(c1)sc1nc(-c3ccc(C)cc3)cn12 | nt | nt | 5.8µM* | nt | 5.8µM* | nt
C=CCn1c(=O)/c(=C/c2ccc(Cl)cc2)s/c1=C(\C#N)c1nnc2n1CCCCC2 | nt | -79* | 6.5µM* | -1% | 21µM* | -15%
COCCCNc1nc(CC(C)C)nc2c1nnn2Cc1ccccc1 | 13% | 4 | ? | 5% | -29% | 4%
COC(=O)c1ccc2nc(-c3ccc(C)cc3)c(Cc3cccc(Cl)c3)n2c1 | nt | 0 | 16µM* | -15% | 16µM* | -6%
CCOC(=O)C1CCCN(C(=O)c2ccccc2)CC1 (stereo not drawn) | nt | 23 | 9% | 1% | -5% | -1%
Cc1ccc(SCc2nc3ccccc3n2CC(=O)Nc2ccccc2)cc1 | -6% | -13 | ? | ? | ? | -7%
COc1ccc2oc(C(=O)N(C)Cc3ccc(OC(F)F)cc3)c(C)c2c1 | 9% | 0 | -6% | -6% | -20% | 1%
O=c1c(O)cccc2cc(O)c(O)c(O)c12 | -10% | 0 | 21µM* | -15% | ? | ?
Cc1ccc(C(=O)NNc2c3ccccc3nc3ccccc23)cc1 | ? | -98* | 10µM* | ? | 13µM* | -14%
COCCCNCCCCOc1ccc(OCc2ccccc2)cc1 | ? | -18 | 23µM* | ? | ? | ?
Cc1ccc(NC(=O)N2CCc3cc(S(=O)(=O)N4CCC(C)CC4)ccc32)cc1C | nt | nt | -23% | nt | 6% | nt
CC(C)c1ccc(C2CC(c3ccc(Br)cc3)=NN2C(N)=S)cc1 (stereo not drawn) | ? | -4 | 9.2µM* | ? | 15µM* | -23%
Cc1ccc(C)c(-n2c(-c3cccnc3)n[nH]c2=S)c1 | 0% | 5 | -21% | 7% | 32% | 6%
CCc1nn(CC(=O)NCCCN2CCc3ccccc3C2)c(=O)c2cc3sccc3n12 | 7% | -28 | ? | -19% | 23µM* | -5%
COc1ccc(CCN2CC(C(=O)OCC(=O)c3c(N)n(CC(C)C)c(=O)n(C)c3=O)CC2=O)cc1OC (stereo not drawn) | nt | 21 | 13µM* | -7% | 21µM* | 3%
CC(C)(C)c1nn(-c2ccccc2)c2[nH]c(=O)c(CNc3ccc4c(c3)OCCO4)cc12 | 30% | 28 | -20% | ? | -30% | ?
Clc1ccc(-c2nnc(-c3ccc(Br)cc3)c(N3CCSCC3)n2)cc1 | ? | -18 | 12µM* | 1% | 12µM* | 0%
Cc1ccccc1OCCC(=O)NNC(=O)COc1cccc(F)c1 | ? | -4 | -15% | 0% | -8% | 4%
COc1ccc(-c2noc(-c3ccc(N4CCN(C)CC4)c([N+](=O)[O-])c3)n2)cc1OC | nt | nt | 3.3µM* | nt | 5.2µM* | nt
CSc1nccc(NC(=O)c2cccc(Br)c2)n1 | ? | ? | 21µM* | -10% | -5% | -22%
COc1ccccc1Nc1nn2c(=O)c3ccc(C(=O)NCc4cccs4)cc3nc2s1 | nt | nt | 16µM* | nt | 13µM* | nt
Cc1cc[n+](CC(=O)c2ccc3c(c2)OCCO3)cc1 | 12% | -14 | -6% | 11% | 31% | -5%
COc1ccc(Cc2c(-c3cccc(Br)c3)nc3ccc(Br)cn23)c(C)c1 | nt | 11 | ? | 0% | ? | -11%
Cc1ccc2nc(-c3ccc(F)cc3)c(Cc3ccccc3C(F)(F)F)n2c1 | nt | 14 | ? | ? | ? | ?
SMILES | ELG1 repair inh | IL-1B inflam inh | TDP1 cell noCPT | HT1080 IDH1KD tx | DT40 TDP1 CPT | HT1080NT lethal
O=C1Nc2ccc(Cl)cc2C12Nc1ccccc1-c1nnc(SCc3ccccc3F)nc1O2 (stereo not drawn) | 6% | 27 | ? | 9% | 15µM* | 3%
Cc1cc(N)ccc1NC(=O)CN1CCCC1 | 12% | 16 | 18% | 6% | -6% | 17%
COc1cccc(CNC(=O)C(C)n2ncn3cccc3c2=O)c1OC (stereo not drawn) | nt | nt | -10% | nt | -3% | nt
O=[N+]([O-])c1cccc(S(=O)(=O)N2CCCCC2c2cccnc2)c1 (stereo not drawn) | 15% | 4 | ? | -5% | 21µM* | 5%
CC(=O)OCC1OC(OC2C[C@]3(C)C(CC(O)C4C([C@](C)(CCC=C(C)C)OC5OC(CO)C(O)C(O)C5O)CC[C@]43C)[C@@]3(C)CCC(O)C(C)(C)C23)C(O[C@@H]2OC(C)C(O)C(O)C2O)C(O)C1O (stereo partly drawn) | 14% | 39 | 36% | 12% | 3% | 14%
O=C(COc1ccccc1)N1N=C(c2cccnc2)CC1(O)C(F)(F)F (stereo not drawn) | 1% | 0 | -30% | 6% | -5% | 7%
CCOC(=O)C1CCCN(C(=S)Nc2ccc(F)cc2)C1 (stereo not drawn) | -4% | -4 | -23% | 10% | -25% | 18%
O=C(COC(=O)c1ccc2c(c1[N+](=O)[O-])C(=O)c1ccccc1C2=O)NC1CC1 | 3% | -77* | ? | ? | 3.7µM* | ?
CC(C)(C)c1ccc(/C=C2\SC(=O)N(CCNC(=O)c3cccc(S(=O)(=O)N4CCOCC4)c3)C2=O)cc1 | ? | -15 | 23µM* | -24% | 8.2µM* | -3%
CC(C)(C)n1nnnc1C(c1ccccc1)N1CCN(c2ccccn2)CC1 (stereo not drawn) | nt | 13 | -8% | 3% | -5% | 0%
NC1=NC(=Nc2ccc(S(N)(=O)=O)cc2)c2ccccc21 | ? | -27 | -7% | 8% | -18% | 2%
COc1ccc(-n2c(-c3ccc(Br)cc3)c[n+]3c2CCCCC3)cc1 | 5.2µM* | -78* | 1.8µM* | ? | 1.8µM* | -26%
CNc1cccc(-c2c(OC)cccc2OC)n1 | nt | 27 | ? | -2% | ? | -27%
COc1ccc(OC)c(NC(=O)c2c3c(nc4ccccc24)CCC3)c1 | 0% | 30 | -29% | -11% | ? | 1%
